FLuc modulator – firefly luciferase modulation, counter-screen for miR-21 project. purified FLuc, Km substrates, luminescence inhibition. 360,000 compounds, 6.9% hits. P08659. AID 588342. Potency, µM (doses to about 57.5 µM), for inactives: at the top dose activity change, negative = inhibition, most hits filed as inhibitors;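 also: plate controls were vehicle for no effect and reference inhibitor for full effect; nearly all actives have a fitted effect of over 55% in size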
Target sequence (P08659 whole entry, looked up): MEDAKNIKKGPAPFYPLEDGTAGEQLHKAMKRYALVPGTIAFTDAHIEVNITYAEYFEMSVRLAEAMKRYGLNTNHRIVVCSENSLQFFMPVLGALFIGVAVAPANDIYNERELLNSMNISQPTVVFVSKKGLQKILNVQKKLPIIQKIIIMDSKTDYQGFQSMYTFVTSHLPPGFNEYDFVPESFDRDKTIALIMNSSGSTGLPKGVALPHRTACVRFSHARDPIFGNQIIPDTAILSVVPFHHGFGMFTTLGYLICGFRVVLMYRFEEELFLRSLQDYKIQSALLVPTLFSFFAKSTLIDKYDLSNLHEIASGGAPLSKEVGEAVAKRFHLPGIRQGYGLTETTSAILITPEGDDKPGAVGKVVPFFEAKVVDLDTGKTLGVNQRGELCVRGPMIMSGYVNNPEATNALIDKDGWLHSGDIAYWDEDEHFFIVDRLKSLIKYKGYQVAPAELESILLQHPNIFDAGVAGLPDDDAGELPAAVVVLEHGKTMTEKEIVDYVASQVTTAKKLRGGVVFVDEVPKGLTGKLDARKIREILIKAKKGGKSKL
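Biochemical qHTS of compounds, final roughly 60 µM downward over six points, against 10 nM purified firefly luciferase using Km concentrations of substrates (10 uM D-luciferin, 10 uM ATP) in Tris acetate pH 7.5 buffer; luminescence output.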
ELG1 genotox – induces genotoxicity in HEK293T cells with luciferase-tagged ELG1; HEK293T ELG1-luciferase reporter, luminescence, 16 h; Potency, µM (doses to about 46 µM), for inactives: at the highest dose activity change, positive = activation, usual class: activators; 330,000 compounds, 1.3% hits; AID 504466; also: % of control where 0% means no effect; nearly all actives have a fitted effect of over 60% in size
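HEK293T cells expressing luciferase-tagged ELG1 were exposed to compound or DMSO vehicle for 16 hr at 37 °C and 5% CO2. Luciferase activity was then measured with ONE-Glo after 30 min at room temperature.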
SMN2 splice up – SMN2 splice variant enhancement; HEK293 SMN2-luciferase splicing reporter, luminescence, 30-36 h; Potency, µM (doses to about 46.1 µM), for the others: at the top dose activity change, positive = activation, actives largely listed as activators; 210,000 compounds, 2.8% hits; also: % of control where 0% means no effect; nearly all actives have a fitted effect of over 55% in size
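HEK293 cells carry an SMN2 minigene-luciferase reporter in which exon 7 inclusion puts luciferase in frame. Cells were seeded at 2000 cells/well, attached for 10-12 hours, then exposed to compounds for 30-36 hours at 37C before ONE-Glo luminescence.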
NPC1 promoter act – activators of NPC1 promoter | Huh7 NPC1 promoter luciferase reporter, 24 h | Potency, µM (doses to about 9.22 µM), for inactives: at the highest dose activation, actives largely listed as activators | 320,000 compounds, 2.4% hits | AID 485313; also: % of control where 0% means no effect; nearly all actives have a fitted effect of over 60% in size
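Huh7 cells stably carrying NPC1 promoter–luciferase, plated in Opti-MEM with 10% FBS for 2 h, were exposed to compound in DMSO for 24 h at 37 °C; luciferase reagent was added for 10 min and luminescence read.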
Luc counter – counter-screen: inhibitors of Kinase-Glo firefly luciferase; Potency, µM (titrated, usually from 38.3 µM), for the others: at the top dose activity change, negative = inhibition, hits mostly inhibitors; Kinase-Glo luciferase, ATP luminescence, 8 min; AID 1379; Q27757; 200,000 compounds, 0.28% hits; also: % is scaled to controls: 0 for no effect and ±100 for the full control effect; nearly all actives have a fitted effect of over 60% in size
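Luminescence was the read-out, taken after 8-minute incubation at ambient temperature. Luciferase turned over luciferin with 10 uM ATP in imidazole pH 7.2 buffer containing KCl, MgCl2, Tween 20 and BSA.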
Rab9 prom act – activates the Rab9 promoter. Huh7 Rab9 promoter-luciferase reporter, luminescence, 24 h. Potency, µM (highest dose often 9.22 µM), without a hit: at the highest dose activation, negative = inhibition, usual class: activators. 320,000 compounds, 2.8% hits. AID 485297; also: % of control where 0% means no effect; nearly all actives have a fitted effect of over 60% in size
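Rab9 promoter-driven luciferase in stably transfected Huh7 cells; 1500 cells/well rested 2 h, exposed to compound in DMSO for 24 h at 37 °C, 5% CO2. Luminescence read 10 min after adding luciferase reagent at ambient temperature.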
Active calls of the source: *; ? = inconclusive; . = no result given. A selection: hits, their analogues and other compounds. The true share with any hit is near 7.5%. Calls follow the shape of the dose curve; as a rule, active = well fitted curve in the direction sought with a large enough effect; inconclusive = small, poorly fitted or top-dose-only effect, or another doubt; inactive = no such curve, though single readings can be large; an effect the other way counts as inactive or inconclusive. Potency is read from the fitted curve at half-maximal effect.

SMILES	FLuc modulator	ELG1 genotox	SMN2 splice up	NPC1 promoter act	Luc counter	Rab9 prom act
O=C(c1ccc(F)cc1)c1cnc(Nc2ccccc2)s1	0.6µM*	?	.	2µM*	-3%	1.3µM*
CN(C1CCCCC1)S(=O)(=O)c1cn(C)c(=O)n(C)c1=O	0%	-2%	.	-1%	.	-2%
NC(=O)Cn1nnc(-c2ccc(NC(=O)c3ccc(F)cc3)cc2)n1	?	?	14µM*	?	-1%	?
Cc1nn2c(=O)cc(COC(=O)c3ccc(NC(=O)COc4ccc(C)c(C)c4)cc3)nc2s1	0%	.	.	.	.	.
CCOc1cccc(C(=O)Nc2cccc(C(C)=O)c2)c1	?	0%	?	6%	-1%	22%
CCN(C(=O)COC(=O)/C=C/c1ccco1)C1CCCCC1	.	0%	.	.	.	.
O=C(/C=C/c1ccc(F)cc1)N1CCCN(C(=O)/C=C/c2ccc(F)cc2)CC1	?	0%	-11%	3%	2%	17%
CCOC(=O)C1=CN(Cc2cccc(F)c2)S(=O)(=O)N(CC)C1c1ccc(Br)cc1F (stereo not drawn)	.	-1%	.	.	.	.
CC1CCc2sc(C(=O)N/N=C/c3ccc(O)cc3)cc2C1 (stereo not drawn)	2.1µM*	15%	.	0%	.	-1%
Cc1ccc(C(C(=O)NCC2CCCO2)N(C(=O)c2snc(C(N)=O)c2N)c2ccc(C)c(C)c2)o1 (stereo not drawn)	1%	7%	.	3%	.	5%
OCCN(Cc1ccccc1)c1ncnc2sccc12	-3%	-14%	.	-4%	.	-10%
O=c1c(-c2cccs2)nc2cnc(Oc3cccc(Cl)c3)nc2n1C[C@H]1CCCO1	.	.	-38%	.	-4%	.
O=c1[nH][nH]c2c(N=Cc3ccccc3O)ccc(F)c12	19µM*	-6%	.	0%	.	-8%
Cc1ccc(NC(=O)c2cncc(Br)c2)nc1	?	?	.	3.2µM*	.	?
O=C(CSc1nnc2ccccn12)NCc1ccc2c(c1)OCO2	7%	4%	-9%	-1%	-4%	-8%
COc1ccc2[nH]cc(CCN=C(NC(=O)c3ccccc3F)Nc3nc(C)cc(C)n3)c2c1	1%	.	35µM*	.	.	.
Cc1ccc2c(c1)/C(=N/O)CCS2	-1%	-1%	-13%	0%	-3%	-3%
O=C(N/N=C/c1ccccn1)NC12CC3CC(CC(C3)C1)C2	17µM*	4%	.	?	.	?
COc1ccc(OC)c(C(=O)NC(CC(N)=O)c2ccc(N3CCN(c4ccccn4)CC3)c([N+](=O)[O-])c2)c1 (stereo not drawn)	3%	-1%	.	4%	.	6%
Cc1ccc(-c2nc(C)c(CCNC(=O)c3ccco3)s2)cc1	17µM*	.	.	.	.	.
CCOc1ccc(S(=O)(=O)NCCc2ccccn2)cc1	.	2%	.	.	.	.
CCN(CC)CCn1c(=N)n(CCOc2ccccc2Cl)c2ccccc21	3%	.	-5%	.	.	.
CCOc1ccc(C(=O)Nc2ccc(-c3nc4cc(CC)ccc4o3)cc2)cc1	0%	.	1%	.	.	.
CN(C)c1cccc(C(=O)Nc2cccc(S(=O)(=O)NC3=NCCC3)c2)c1	21µM*	?	.	2.8µM*	.	2.2µM*
O=c1c2cccc3c(N4CCOCC4)ccc(c32)c2nc3ccccc3n12	5.4µM*	?	-21%	-1%	-6%	1%
SMILES	FLuc modulator	ELG1 genotox	SMN2 splice up	NPC1 promoter act	Luc counter	Rab9 prom act
Cc1ccc(CSc2nc3cccnc3n2Cc2ccc(C(=O)NC3CCCCC3)cc2)cc1	0.34µM*	.	.	.	.	.
CCC(CC)C(=O)Nc1cc(-c2cccc(C)c2)nn1-c1ccccc1	-19%	.	.	.	.	.
CCOC(=O)c1sc(=NC(=O)c2ccccc2)n(C)c1C	2.1µM*	?	8.9µM*	-1%	-7%	19%
O=C(c1ccc2c(c1)N(Cc1ccc(F)cc1)C(=O)c1ccccc1S2(=O)=O)N1CCCC1	2%	.	-1%	.	.	.
O=C(Nc1ccc2c(c1)OCO2)NC1CCN(Cc2ccccc2)CC1	17µM*	?	?	12%	-2%	2%
CCc1ccc2oc(C(=O)Nc3nonc3CC)c(C)c2c1	?	?	11%	?	.	3.5µM*
CCc1ccccc1-n1nnc(-c2nc(-c3ccccc3F)no2)c1C	1.2µM*	.	.	.	.	.
O=C(Nc1nc(-c2cccs2)c(C(=O)C(F)(F)F)s1)c1ccccc1	17µM*	-1%	-92%	0%	-2%	-11%
CCCCN(CC)CCCn1cnc2c([nH]c3ccc(Cl)cc32)c1=O	-3%	.	1%	.	.	.
CCOC(=O)c1sc(NC(=O)Nc2ccc(Cl)cc2)cc1C	6.7µM*	?	-22%	20%	1%	1%
Cc1cccc(OC(=O)c2cc(-c3ccc4c(c3)OCCO4)on2)c1	4.8µM*	.	.	.	.	.
Cc1nc(-c2ccccc2)sc1-c1ccnn1C	4.8µM*	?	13µM*	?	4%	2.2µM*
CCC(C)N(C(=O)c1csnn1)C(C(=O)NC1CCCC1)c1ccccc1F (stereo not drawn)	0%	-6%	.	0%	.	2%
CC(/C=N/NC(=O)CSc1ccccn1)=C\c1ccc(C(C)C)cc1	?	?	?	?	2%	22%
Cc1ccc(-c2nnc(-c3cccc(NC(=O)c4cccs4)c3)o2)cc1	2.7µM*	-6%	-14%	29%	2%	2%
COCCNc1ncnc2c1cnn2-c1ccc(Cl)cc1	7.6µM*	.	.	1.8µM*	.	1.8µM*
CCOc1ccccc1Nc1nc(-c2cccc(Cl)c2)c2c(n1)-c1ccccc1OC2	11µM*	.	.	.	.	.
O=C(N/N=C/C1CCCCC1)c1ccccn1	13µM*	?	20%	-6%	-16%	-1%
Cc1nnc(NC(=O)c2ccc(S(=O)(=O)N3CCCCC3)cc2)s1	.	3%	.	.	.	.
Cc1ccc2nc(NC(=O)COC(=O)c3cccnc3)sc2c1	.	20%	.	.	.	.
CCC(=O)N1CCc2cc(S(=O)(=O)N3CCN(c4ccccc4F)CC3)ccc21	-3%	.	-4%	.	.	.
